tim23-1 inh – inhibits growth of tim23-1 mutant yeast. AID 463212. 330,000 compounds, 1.3% hits. S. cerevisiae tim23-1 growth, BacTiter-Glo luminescence, 24 h. inhibition, % at 20 µM;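 active = growth inhibition of the mutant yeast at or above 50%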;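 also: temperature-sensitive mutant grown at 25 °C; plate controls were DMSO-treated mutant yeast for no effect and medium wells lacking yeast for full effect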
MPTP block – inhibitors of mitochondrial permeability transition pore; isolated mouse mitochondria, Ca2+ swelling absorbance, 30 min; AID 602449; 360,000 compounds, 1.4% hits; inhibition, % at 10 µM;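 active = inhibition of 50% or more, scaled per plate between neutral and stimulator controls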;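 also: 0% = DMSO wells given calcium and 100% = 1 mM EGTA wells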
tim10-1 inh – tim10-1 yeast growth inhibition; S. cerevisiae tim10-1 ts strain growth, BacTiter-Glo, 24 h; inhibition, % at 20 µM; 330,000 compounds, 2.2% hits; AID 463190;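 active = inhibition of at least 40%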;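 also: mutant grown at 25 °C; 0% = DMSO wells with yeast and 100% = wells holding no yeast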
TIM10 inh – growth inhibitors of TIM10 yeast strain; S. cerevisiae TIM10 strain growth, BacTiter-Glo luminescence, 24 h; inhibition, % at 10 µM; 330,000 compounds, 1.4% hits; AID 463195;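 active = inhibition of 40% or more at the single tested concentration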;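 also: wild-type TIM10 isogenic control strain grown at permissive 25 °C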
Mdm2 MdmX PPI – inhibitors of human Mdm2/MdmX interaction; O15151+Q00987; SaOS-2 split-luciferase Mdm2/MdmX complementation, luminescence; inhibition, % at 8 µM; 330,000 compounds, 3% hits; AID 485346;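 active = inhibition of at least 50% at 8 µM in the primary screen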
tim10 confirm – TIM10 yeast growth inhibition, confirmed; AID 463215; 4,600 compounds, 63% hits; shares compounds with TIM10 inh; S. cerevisiae tim10 strain growth, BacTiter-Glo luminescence, 24 h; inhibition, % at 10 µM;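 active = inhibition of yeast growth at or above a set limit in either of two replicates at 10 µM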;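 also: this counterscreen used the strain with wild-type TIM10; 0% = yeast with DMSO and 100% = medium wells lacking yeast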
* = called active by the depositor; x = no result shown. The list is not random: actives were taken first. Their share in the collection is about 6.3%.

SMILES | tim23-1 inh | MPTP block | tim10-1 inh | TIM10 inh | Mdm2 MdmX PPI | tim10 confirm
O=C(O)CCS(=O)(=O)c1nc(-c2cccs2)cc(C(F)(F)F)n1 | 25.7 | -2.1 | 25.7 | 28.7 | 8.6 | x
CCOC(=O)N1CCN(C(=O)CN(c2ccc(C)cc2)S(=O)(=O)c2c(C)noc2C)CC1 | 2.4 | -0.3 | 23.9 | 13.5 | 9.0 | x
Cc1ccc(C2CC(C(F)(F)F)n3ncc(C(=O)NCc4ccco4)c3N2)cc1 (stereo unspecified) | 49.2 | 0.7 | 35.6 | 47.5* | -4.7 | 31.7*
O=C(NCCc1ccccc1)c1ccc(S(=O)(=O)N2CCCC2)cc1 | 23.4 | -0.8 | 19.3 | 61.9* | -24.8 | 3.4
COc1ccc2oc(=O)c(-c3nnc(N)s3)cc2c1 | 35.9 | 0.5 | 37.3 | 62.4* | -16.0 | 60.4*
O=c1c2ccccc2c(C=NC2CCS(=O)(=O)C2)c(O)n1-c1ccccc1 (stereo unspecified) | -9.4 | -1.6 | 18.0 | -7.6 | 17.4 | x
Cc1ccccc1N1C(=O)CC(Sc2nnc(-c3ccccc3)o2)C1=O (stereo unspecified) | 31.1 | 11.7 | 32.7 | 44.2* | 4.5 | 44.0*
CC1(C)CC(=O)C=C(c2ccc(-c3cnc4ccccc4c3)cc2)C1=O | x | 0.0 | x | x | x | x
O=C(NNC(=S)NC1CCCCC1)c1cccc(S(=O)(=O)Nc2ccccc2Cl)c1 | 20.6 | 25.0 | 27.5 | 40.9* | -14.7 | 41.4*
CNC(=O)C1=C(C)Nc2nc3ccccc3n2C1c1ccc(F)cc1 (stereo unspecified) | -16.3 | -0.5 | 6.8 | 6.2 | 12.6 | x
N#C/C(=C/c1ccc([N+](=O)[O-])cc1)C(=O)Nc1ccccc1O | 41.0 | -0.1 | 33.3 | 13.9 | -7.6 | x
O=C(NC1=NCCS1)c1cc(-c2cccc(Br)c2)nc2ccccc12 | 47.0 | 0.4 | 36.1 | 43.3* | 26.4 | 9.7
COC(=O)[C@H](Cc1ccccc1)NC(=O)/C=C/[C@H]1O[C@@H](n2cc(C)c(=O)[nH]c2=O)C[C@@H]1O | x | -1.2 | x | x | x | x
O=C(Nc1ccc2nc(-c3ccccc3)[nH]c2c1)c1ccco1 | 44.1 | 1.7 | 4.5 | 49.6* | -110.1 | 24.8
CSC1=NC(=O)/C(=C/c2ccc(SC)cc2)S1 | 23.8 | -0.7 | 24.0 | 48.8* | -22.6 | 20.8
Oc1nc(Nc2cccc(Cl)c2)sc1/C=C1\C=Nc2ccccc21 | 34.7 | 33.3 | 18.0 | 44.3* | -0.4 | -16.4
COCCNC(=O)c1cc2cc3ccc(OC)cc3nc2o1 | 25.4 | 0.0 | 34.1 | 28.3 | -4.4 | x
O=C(NC(=S)Nc1cccc(O)c1)C12CC3CC(CC(C3)C1)C2 | x | 1.1 | x | x | x | x
CN(/N=C/c1ccccc1Cl)c1ncc(Cl)cc1C(F)(F)F | 9.0 | -0.6 | 14.2 | 0.7 | 19.1 | x
COc1ccc(OC)c(/C=C/C(=O)c2ccc(Cl)cc2)c1 | 40.2 | -1.0 | 36.3 | 45.4* | 12.7 | 32.2*
N=c1c2c(-c3ccccc3)c(-c3ccccc3)n(Cc3ccco3)c2ncn1CCCn1ccnc1 | x | 11.5 | x | x | x | x
O=C(NCc1ccncc1)C(=O)NCC1OCCN1S(=O)(=O)c1ccccc1 (stereo unspecified) | x | 0.5 | x | x | x | x
CCC(=O)Nc1ccc(C(=O)OCc2ccccc2Cl)cc1 | 33.2 | 13.5 | 36.7 | 58.1* | -87.1 | 47.7*
NC(=S)N/N=C/c1ccc2ccccc2c1 | 30.5 | 0.9 | 24.4 | 40.3* | 17.5 | 27.7
CC(CN1CCCCC1)OC(=O)c1cccc(F)c1 (stereo unspecified) | 3.9 | -0.5 | -13.3 | 96.5* | -23.5 | -8.3
SMILES | tim23-1 inh | MPTP block | tim10-1 inh | TIM10 inh | Mdm2 MdmX PPI | tim10 confirm
O=c1[nH]cc(F)c(=O)n1C1OC(CO)C(O)C1O (stereo unspecified) | x | -1.2 | x | x | x | x
CC(C)NC(=O)C1(C)CSCC(=O)N1Cc1cccc(F)c1 (stereo unspecified) | x | -0.4 | x | x | x | x
CC1(C(=O)NS(=O)(=O)c2ccccc2OC(F)(F)F)CCN1C(=O)Cc1ccccc1 (stereo unspecified) | x | 0.5 | x | x | x | x
Cc1cc2nn(-c3cccc4ccccc34)nc2cc1N | 27.9 | -0.2 | 25.5 | 22.4 | -49.0 | x
COc1ccc(-n2cnc3scc(-c4ccc(OC)c(OC)c4)c3c2=O)cc1 | 41.1 | -1.5 | 37.1 | 40.1* | 6.8 | -0.8
CC1(C)CC2CC(C)(CN2S(=O)(=O)c2ccc(N)cc2)C1 (stereo unspecified) | 39.8 | 0.5 | 38.5 | 53.7* | 6.8 | 28.5
COc1ccc(C(=O)Nc2cccc(C(=O)Nc3cc(C)ccn3)c2)cc1 | x | 0.5 | x | x | x | x
COc1ccc(/C=N\NC(=O)COc2ccccc2Cl)cc1Cn1nc(C)cc1C | -5.2 | 0.2 | 13.8 | 0.9 | 1.7 | x
CCCN1Cc2cccc(C(=O)Nc3ccc(C)cc3)c2C1=O | 3.9 | 3.0 | 15.4 | 8.9 | 19.0 | x
O=C(NCC(F)(F)F)c1ccc2sc([C@@H]3O[C@H](CO)[C@H](O)[C@H](O)[C@H]3O)nc2c1 | x | 0.6 | x | x | x | x
CCOC(=O)N/N=C\c1ccc(C)s1 | 5.4 | 0.7 | 12.5 | 8.0 | -5.0 | x
c1ccc(-c2csc3nnc(SCc4ccc5c(c4)OCCO5)n23)cc1 | 39.9 | -0.5 | 39.1 | 41.0* | 10.1 | 29.8*
COc1ccc(N2C(=O)C3C4c5ccccc5C(C=Nc5ccc(C)cc5C)(c5ccccc54)C3C2=O)cc1 (stereo unspecified) | 46.0 | 1.0 | 34.0 | 53.5* | 27.7 | 45.0*
CC1CCCCN1Cc1c(O)ccc2c(=O)c(-c3nc4ccccc4s3)c(N)oc12 (stereo unspecified) | 46.1 | -0.9 | 22.5 | 41.7* | 48.1 | 25.1
COc1ccc2nc3sc(C(=O)NCCCN4CCc5ccccc5C4)cc3cc2c1 | 42.7 | 45.2 | 13.8 | 49.0* | -12.3 | 57.0*
COc1cc(/C=C(\C#N)c2nc3ccc(C)cc3[nH]2)cc([N+](=O)[O-])c1O | x | 2.7 | x | x | x | x
O=[N+]([O-])c1cc([N+](=O)[O-])c2c(=Nc3ccccc3)n(-c3ccccc3)n(O)c2c1 | 47.7 | 5.0 | 18.1 | 49.8* | 41.5 | 66.3*
Cc1ccc(N2C(=O)c3cccc(Oc4ccc(Cl)cc4)c3C2=O)c(C)c1 | 29.0 | 3.5 | 22.9 | 41.7* | 22.5 | 23.6
NC(=O)c1ccc(NC(=O)c2ccc(CN3CCOCC3)cc2)cc1 | 7.0 | 0.8 | 5.0 | 43.2* | -6.1 | -2.6
Cc1ccc(Nc2nc(-c3sc(C)nc3C)cs2)cc1 | 47.7 | 0.5 | 23.0 | 45.6* | 41.3 | 49.2*
O=[N+]([O-])c1cccc(NN=Nc2ccccc2)c1 | 42.2 | 0.5 | 38.3 | 40.5* | -75.7 | 31.0*
O=C1[C@@H](c2ccccc2)CC[C@@H]2C=CC[C@H]3CCN1[C@@H]32 | x | 0.8 | x | x | x | x
c1cc(-c2nnc3sc(C4CCCCC4)nn23)ccn1 | 12.5 | -2.0 | 39.1 | 40.7* | 25.6 | 18.9
N#Cc1ccc(-c2nc3c4ccccc4ccn3c2Cc2cccc(Cl)c2)cc1 | x | 1.1 | x | x | x | x
Cc1ccccc1N1CCN(CCCN2C(=O)CC(=C(c3ccccc3)c3ccccc3)C2=O)CC1 | 1.1 | 3.5 | 16.5 | -6.2 | 32.3 | x
